The source of these data is PubChem BioAssay (EPA / NIEHS).

Inconclusive results are not listed. The source made the active and inactive calls. Rule for the calls: active = hit-call score of the fitted dose curve at least 0.9, where 1 is the maximum; inconclusive = response in the unintended direction; inactive = score below 0.9.

The term AC50 denotes the midpoint of the concentration-response curve, whichever way the signal moves.

Sequence of human Vascular Endothelial Growth Factor Receptor 1 (VEGFR1), FLT1 (gene 2321) (P17948 whole entry, looked up): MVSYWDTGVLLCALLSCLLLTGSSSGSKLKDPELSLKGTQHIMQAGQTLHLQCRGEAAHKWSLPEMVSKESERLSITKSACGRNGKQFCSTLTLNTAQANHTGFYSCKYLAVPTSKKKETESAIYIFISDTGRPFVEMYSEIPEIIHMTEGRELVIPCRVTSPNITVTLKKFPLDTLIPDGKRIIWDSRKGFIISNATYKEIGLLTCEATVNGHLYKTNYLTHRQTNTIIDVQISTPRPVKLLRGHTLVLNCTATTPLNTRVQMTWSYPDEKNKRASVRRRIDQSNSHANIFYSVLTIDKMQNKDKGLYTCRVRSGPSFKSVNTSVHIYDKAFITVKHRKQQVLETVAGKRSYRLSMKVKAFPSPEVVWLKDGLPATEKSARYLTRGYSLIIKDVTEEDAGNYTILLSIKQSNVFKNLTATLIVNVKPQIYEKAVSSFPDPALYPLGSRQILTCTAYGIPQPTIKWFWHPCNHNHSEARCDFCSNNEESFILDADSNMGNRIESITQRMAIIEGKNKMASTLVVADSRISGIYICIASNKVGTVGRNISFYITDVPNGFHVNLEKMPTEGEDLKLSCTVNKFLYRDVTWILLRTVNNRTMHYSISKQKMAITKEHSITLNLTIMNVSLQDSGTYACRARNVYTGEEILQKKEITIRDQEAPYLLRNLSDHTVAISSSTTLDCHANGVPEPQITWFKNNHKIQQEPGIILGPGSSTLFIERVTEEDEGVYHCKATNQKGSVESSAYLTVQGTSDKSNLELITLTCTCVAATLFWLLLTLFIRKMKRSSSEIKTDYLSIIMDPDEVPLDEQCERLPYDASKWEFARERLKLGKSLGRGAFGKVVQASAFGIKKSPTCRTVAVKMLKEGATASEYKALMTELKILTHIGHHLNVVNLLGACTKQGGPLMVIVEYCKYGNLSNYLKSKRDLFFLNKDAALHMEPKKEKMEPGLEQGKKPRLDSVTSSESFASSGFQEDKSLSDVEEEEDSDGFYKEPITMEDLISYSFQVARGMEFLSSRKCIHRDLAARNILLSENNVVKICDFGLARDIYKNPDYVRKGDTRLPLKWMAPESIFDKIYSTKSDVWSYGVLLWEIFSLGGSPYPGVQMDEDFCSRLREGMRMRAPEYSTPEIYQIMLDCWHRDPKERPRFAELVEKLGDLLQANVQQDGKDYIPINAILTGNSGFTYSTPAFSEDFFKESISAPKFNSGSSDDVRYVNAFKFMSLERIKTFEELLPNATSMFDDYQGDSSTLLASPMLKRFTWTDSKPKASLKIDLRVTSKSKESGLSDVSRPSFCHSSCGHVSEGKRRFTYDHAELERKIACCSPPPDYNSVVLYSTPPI
Sequence of human Vascular Endothelial Growth Factor Receptor 3 (VEGFR3), FLT4 (gene 2324) (P35916 whole entry, looked up): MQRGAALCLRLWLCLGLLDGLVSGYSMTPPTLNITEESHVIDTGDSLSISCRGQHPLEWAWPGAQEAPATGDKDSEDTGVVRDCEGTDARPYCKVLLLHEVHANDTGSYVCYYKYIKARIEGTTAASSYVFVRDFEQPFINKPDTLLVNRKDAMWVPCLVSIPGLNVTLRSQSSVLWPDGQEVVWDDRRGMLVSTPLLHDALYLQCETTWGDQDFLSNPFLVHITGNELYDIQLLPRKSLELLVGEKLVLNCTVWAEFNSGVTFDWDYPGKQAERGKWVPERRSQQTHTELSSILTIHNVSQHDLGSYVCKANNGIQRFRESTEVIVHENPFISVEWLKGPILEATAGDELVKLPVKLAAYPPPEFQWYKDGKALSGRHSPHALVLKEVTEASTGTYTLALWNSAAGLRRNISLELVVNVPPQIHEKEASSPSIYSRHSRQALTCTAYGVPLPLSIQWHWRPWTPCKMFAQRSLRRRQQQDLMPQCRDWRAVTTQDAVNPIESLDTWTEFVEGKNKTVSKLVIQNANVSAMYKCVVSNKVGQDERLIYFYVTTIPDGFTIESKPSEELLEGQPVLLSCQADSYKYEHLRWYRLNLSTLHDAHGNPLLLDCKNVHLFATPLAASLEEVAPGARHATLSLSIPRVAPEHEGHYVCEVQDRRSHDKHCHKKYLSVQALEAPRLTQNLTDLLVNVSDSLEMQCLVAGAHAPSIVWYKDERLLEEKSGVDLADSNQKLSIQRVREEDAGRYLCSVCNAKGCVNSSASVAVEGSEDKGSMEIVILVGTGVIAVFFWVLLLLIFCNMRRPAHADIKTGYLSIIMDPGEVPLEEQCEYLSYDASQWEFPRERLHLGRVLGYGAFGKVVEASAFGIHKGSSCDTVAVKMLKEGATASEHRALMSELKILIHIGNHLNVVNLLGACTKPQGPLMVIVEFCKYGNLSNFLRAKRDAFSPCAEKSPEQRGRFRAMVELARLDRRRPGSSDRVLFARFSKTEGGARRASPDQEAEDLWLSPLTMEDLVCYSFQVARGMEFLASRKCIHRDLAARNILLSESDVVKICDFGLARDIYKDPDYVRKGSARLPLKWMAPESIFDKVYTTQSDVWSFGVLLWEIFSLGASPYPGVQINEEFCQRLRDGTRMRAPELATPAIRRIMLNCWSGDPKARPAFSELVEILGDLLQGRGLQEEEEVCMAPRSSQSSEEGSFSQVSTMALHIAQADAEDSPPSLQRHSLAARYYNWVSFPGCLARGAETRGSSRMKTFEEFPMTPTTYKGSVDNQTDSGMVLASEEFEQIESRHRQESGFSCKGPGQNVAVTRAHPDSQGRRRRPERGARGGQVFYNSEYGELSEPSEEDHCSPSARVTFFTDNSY

The first assay has as its target human Vascular Endothelial Growth Factor Receptor 1 (VEGFR1), FLT1 (gene 2321) (UniProt P17948). Kind of assay: NVS_ENZ_hVEGFR1: NovaScreen (NVS) Enzymatic Assay for human Vascular Endothelial Growth Factor Receptor 1 (VEGFR1) (AID 2283226). The method, boiled down:
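Kinase activity of recombinant human VEGFR1 was read by fluorescence after electrophoretic separation of product from substrate, 1 h post-dosing; initial duplicate single-point testing at 25 uM, followed by concentration-series follow-up, with DMSO as baseline.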
Consider `O=c1oc2ccccc2c(O)c1C(CC(O)c1ccc(-c2ccc(Br)cc2)cc1)c1ccccc1` (configuration not stated), for which the AC50 was 16.9 µM (active).
The same measure, in the same setting: in the case of `Nc1c(Oc2ccccc2)cc(O)c2c1C(=O)c1ccccc1C2=O` it was 0.898 µM (active).
Regarding `O=C(N[C@H]1CN2CCC1CC2)c1ccc2c(c1)OCCO2`, the compound was called inactive.
In the case of `Clc1cccc(Cl)c1Cl`, the compound was called inactive.
Turning to `CCCCCCCCCCCCc1cccc(S(=O)(=O)O)c1`, the AC50 was 22.9 µM (active).
As for `N#Cc1cccnc1`, the compound was called inactive.
For the compound `C=C(C)C(=O)OCC(CC)CCCC` (configuration not stated), the compound was classed as inactive.

The next assay deals with human Vascular Endothelial Growth Factor Receptor 3 (VEGFR3), FLT4 (gene 2324) (UniProt P35916). Kind of assay: NVS_ENZ_hVEGFR3: NovaScreen (NVS) Enzymatic Assay for human Vascular Endothelial Growth Factor Receptor 3 (VEGFR3) (AID 2283229). The method, boiled down:
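Chemicals first run in duplicate at 25 uM, with actives re-tested in concentration series to a top of 50 uM. Recombinant VEGFR3 activity measured after 1 h via fluorescence with mobility-shift product separation; inhibition fitted relative to DMSO.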
Take `O=C1c2ccccc2C(=O)C1C(=O)C(c1ccccc1)c1ccc(Cl)cc1` (configuration not stated): the half-maximal activity concentration (AC50) was 2.4 µM (active).
`O=C(N[C@H]1CN2CCC1CC2)c1ccc2c(c1)OCCO2`: the compound was classed as inactive.
Regarding `COc1nn(C(=O)NS(=O)(=O)c2ccccc2OC(F)(F)F)c(=O)n1C`, the concentration at half-maximal activity (AC50) is 11.4 µM (active).
Regarding `CCCCCCCCCCCCc1cccc(S(=O)(=O)O)c1`, the AC50 is 10.7 µM (active).
The same measure, in the same setting: with `CC(C)O.CC(C)O.OCCN(CCO)CCO.OCCN(CCO)CCO.[Ti]` the figure was 21.8 µM (active).
